Bioassay records from PubChem BioAssay.
This is a sample that favours compounds with a hit; in the whole collection about 1.3% have one here.
USP2a inh – qHTS Assay for Inhibitors of Ubiquitin-specific Protease USP2a. USP2a enzymatic assay, qHTS inhibition. Potency, µM (series often up to 38.3 µM), actives largely listed as inhibitors. actives 0.1% (n = 60,000). AID 927, 2007; further: nearly all actives have a fitted effect of over 60% in size
Target sequence (O75604 whole entry, looked up): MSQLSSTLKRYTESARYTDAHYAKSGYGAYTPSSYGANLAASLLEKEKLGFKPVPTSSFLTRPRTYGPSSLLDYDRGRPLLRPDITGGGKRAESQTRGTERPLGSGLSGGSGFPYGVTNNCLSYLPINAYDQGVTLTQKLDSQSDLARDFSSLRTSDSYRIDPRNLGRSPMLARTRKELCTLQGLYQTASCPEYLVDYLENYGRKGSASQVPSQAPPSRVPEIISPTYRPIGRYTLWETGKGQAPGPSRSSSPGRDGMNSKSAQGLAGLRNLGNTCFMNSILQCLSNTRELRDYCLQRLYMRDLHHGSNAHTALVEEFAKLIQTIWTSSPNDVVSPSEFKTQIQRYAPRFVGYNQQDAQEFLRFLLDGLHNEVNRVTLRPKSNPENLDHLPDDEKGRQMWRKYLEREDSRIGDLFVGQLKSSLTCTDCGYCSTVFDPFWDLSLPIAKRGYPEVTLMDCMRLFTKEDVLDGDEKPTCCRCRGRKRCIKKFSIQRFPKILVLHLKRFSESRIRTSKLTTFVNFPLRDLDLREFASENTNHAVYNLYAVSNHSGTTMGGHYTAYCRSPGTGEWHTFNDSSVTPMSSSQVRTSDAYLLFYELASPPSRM
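USP2 core (20nM final) preincubated 30 min RT with compound, then Ub-PLA2 20nM and NBD C6-HPC 20uM final added; buffer 20mM Tris-HCl pH 8.0, 2mM CaCl2. Fluorescence Ex 460/Em 535 read at 0 and 2.5 h; normalized to NEM.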
Epigenetic mod – qHTS Assay for Epigenetic Modulators; mouse C127i GFP locus derepression, cytometry, 30 h; actives 0.09% (n = 68,000); Potency, µM (series often up to 46.1 µM)
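Read-out is the number of GFP-positive cells, scored as fluorescent objects 20 to 120 um wide, reflecting derepression of a silenced CMV-GFP reporter in murine C127i cells after 30 h compound exposure at 37 C.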
UbGFP stabilizer – Ubiquitin-GFP Assay; Ubiquitin-GFP reporter cells, proteasome inhibition, GFP fluorescence; response scale: untreated = 0%, 10 µM MG-132 = 100%; Potency, µM (highest dose often 45.9 µM), usual class: activators; 67,000 tested, under 10 active; AID 526, 2006; active means well fitted activation curve with a large enough effect, not every such curve was filed as active; inconclusive means small, poorly fitted or top-dose-only effect, or another doubt; inactive means no such curve, though single readings can be large or run the other way
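GFP accumulation read-out: laser plate cytometry counting ubiquitin(G76V)-GFP-expressing U2OS cells after 4 hr compound exposure at 37 °C. Titrations spanned 46 uM to 2.9 nM; 0% = basal, 100% = 10 uM MG-132; concentration-response curves fitted.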
HBB splicing – qHTS Assay for Modulators of Hemoglobin Beta Chain Splicing; HBB splicing reporter cell assay, activation; EGFP reporter with mutant IVS2-654 intron; response scale: normalised to 500 nM splice-correcting PNA; Potency, µM (doses to about 46.1 µM), hits mostly activators; actives 0.06% (n = 65,000); AID 925, 2007
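Compounds were applied for 2 days to HeLa EGFP-654 cells, 500/well in Optimem with 2% FCS. The reporter's EGFP is disrupted by mis-splicing of beta-globin intron IVS2-654. Readout: summed well GFP fluorescence from 488 nm laser scanning; reference was 500 nM antisense […] 654 PNA.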
PK Bst – Pyruvate Kinase; Potency, µM; actives 1.2% (n = 51,000); AID 361, 2006; purified pyruvate kinase, luminescence ATP production; ribose 5-phosphate activator present at AC10; in the data active means potency below about 11 µM; inconclusive means mostly about 12 µM to 25 µM;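 the screen sought inhibitors and activators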
Hsp90 Hop PPI – qHTS Assay for Disrupters of an Hsp90 Co-Chaperone Interaction. AlphaScreen TPR2A-His6 binding biotin-Hsp90 C-terminal peptide. Potency, µM (highest dose often 57 µM). actives 0.44% (n = 71,000); active means well fitted curve in either direction with a large enough effect; inconclusive means small, poorly fitted or top-dose-only effect, or another doubt
Large screens that a line does not name were inactive. Unless noted, the call rests on the fitted dose curve; in most records, active means well fitted curve in the direction sought with a large enough effect; inconclusive means small, poorly fitted or top-dose-only effect, or another doubt; inactive means no such curve, though single readings can be large; an effect the other way counts as inactive or inconclusive.

O=C(OCC(=O)N1CCN(C(=O)c2ccco2)CC1)c1cc(-c2ccccc2)nc2ccccc12	PK Bst inconclusive
Oc1ccc(-c2[nH]ncc2-c2cccc3cccnc23)c(O)c1	PK Bst 5.9
O=[N+]([O-])c1cc(Cc2cc([N+](=O)[O-])c3cccnc3c2O)c(O)c2ncccc12	Hsp90 Hop PPI 1.6µM (no result: USP2a inh, PK Bst)
COc1cccc(-c2cc(C(=O)Nc3cccc(O)c3)no2)c1	PK Bst 5.6, Hsp90 Hop PPI inconclusive
CC(C)c1cc(=O)oc2c3c4c(cc12)CCCN4CCC3	none (no result: PK Bst)
Nc1nc(Cl)nc2c1ncn2[C@@H]1O[C@@H](COP(=O)(O)OP(=O)(O)OP(=O)(O)O)[C@@H](O)[C@H]1O	none (no result: PK Bst)
CN(CC(=O)NC1CCCCCCC1)S(=O)(=O)c1cccc2cccnc12	none (no result: USP2a inh, Epigenetic mod, PK Bst)
Cc1cc(C)n(-c2nc(NC(C)(C)C)nc(NC(C)(C)C)n2)n1	Epigenetic mod 13µM (no result: PK Bst)
CCCCN(CC)S(=O)(=O)c1cccc2cccnc12	none (no result: USP2a inh, Epigenetic mod, PK Bst)
O=S(=O)(NC1CCCCCC1)c1cccc2cccnc12	PK Bst 11
N=c1oc2c3c4c(cc2cc1C(=O)Nc1ccccc1)CCCN4CCC3	UbGFP stabilizer inconclusive, HBB splicing 3.2µM
O=C(Nc1ccc2c(c1)ncn2-c1ccccc1)c1ccco1	PK Bst 10
Cc1ccc(Cl)cc1N1CCN(C(=O)CN2C(=O)c3cccc4cccc2c34)CC1	PK Bst 5.3
O=C(OCC(=O)N1CCN(C(=O)c2ccco2)CC1)c1cc(-c2ccc(F)cc2)nc2ccccc12	PK Bst 2.1
N#Cc1ccc(CN2CCC3(CC2)CCN(C(=O)c2cccc(F)c2)CC3)cc1	none (no result: PK Bst)
COc1ccccc1NS(=O)(=O)c1cccc2cccnc12	none (no result: USP2a inh, Epigenetic mod, PK Bst)
Nc1ccc(N)c(Cl)c1	none (no result: USP2a inh, Epigenetic mod, UbGFP stabilizer, PK Bst)
CC(=O)Oc1ccc(/C=C\C(=O)C[C@@H]2O[C@@H](Oc3cc(OC(C)=O)c4c(c3)O[C@@H](c3ccc(OC(C)=O)cc3)CC4=O)[C@H](OC(C)=O)[C@H](OC(C)=O)[C@@H]2OC(C)=O)cc1	none (no result: USP2a inh, HBB splicing, PK Bst)
Cc1c(NC(=O)c2cc(-n3cnnc3)ccc2Cl)cccc1-c1nc2ccccc2o1	PK Bst 5.7
Cc1cc(-c2csc(NC(=O)c3ccc(=O)n(C)n3)n2)c(C)n1CC1CCCO1 (stereo not given)	PK Bst 9.1
Cn1c(/N=C/c2c[nH]c3ccccc23)nc2ccccc21	PK Bst 0.3
CN(CC(=O)Nc1ccc2c(c1)OCCO2)S(=O)(=O)c1cccc2cccnc12	none (no result: USP2a inh, PK Bst)
CCCNC(=O)c1cc(-c2ccc(O)cc2)on1	none (no result: USP2a inh, PK Bst)
O=C(Nc1ccc2c(c1)OCCO2)C1CCCN1S(=O)(=O)c1ccc(Cl)cc1 (stereo not given)	PK Bst 11 (no result: HBB splicing)
COC(=O)c1ccc(NC(=O)c2ccc(CN3CCOCC3)cc2)cc1	none
COc1ccc([C@@H]2CC(=O)c3c(O)cc(O[C@@H]4O[C@@H](CO[C@@H]5O[C@@H](C)[C@@H](O)[C@@H](O)[C@H]5O)[C@@H](O)[C@@H](O)[C@H]4O)cc3O2)cc1O	none (no result: USP2a inh, HBB splicing, PK Bst)
CCNc1nc(NCC)nc(-n2nc(C)cc2C)n1	Epigenetic mod inconclusive (no result: USP2a inh, PK Bst)
C=C[C@@]1(C)CC(=O)[C@@]2(O)[C@@]3(C)[C@H](O)CCC(C)(C)[C@@H]3[C@H](O)[C@H](OC(C)=O)[C@]2(C)O1	none (no result: PK Bst)
COc1ccc(NS(=O)(=O)c2cccc3cccnc23)cc1	PK Bst 2.6
O=C(O)c1ccccc1NS(=O)(=O)c1cccc2cccnc12	PK Bst 9.1
CCN(CC)CCOc1nc(C)nc2c1oc1ccccc12	none
Cn1c(NCc2c[nH]c3ccccc23)nc2ccccc21	none (no result: HBB splicing, PK Bst)
Cc1csc(SCC(=O)c2cc(C)n(Cc3cccs3)c2C)n1	PK Bst 3.2
C=Cc1c(C)c2cc3[nH]c(cc4nc(cc5nc(cc1[nH]2)C(C)=C5CCC(=O)O)C(CCC(=O)O)=C4C)c(C)c3C=C	Hsp90 Hop PPI inconclusive (no result: PK Bst)
COc1cc(NC(=O)c2cc(-c3cccc(O)c3)on2)cc(OC)c1OC	none (no result: USP2a inh, PK Bst)
O=C(Nc1cccnc1)C1CCCN1S(=O)(=O)c1ccc(Cl)c(Cl)c1 (stereo not given)	PK Bst 4.7
CN1CCN(CCCNc2nc3ccccc3c3nc(-c4ccccc4)nn23)CC1	PK Bst 10
N#Cc1ccc(NC(=O)c2cc3cc4c5c(c3oc2=N)CCCN5CCC4)cc1	Epigenetic mod 10µM
Cc1csc(NC(=O)c2sc3nc(-c4cccs4)ccc3c2N)n1	HBB splicing 16µM, PK Bst 7.4, Hsp90 Hop PPI inconclusive
C=CCN1CCc2c(cc(O)c(O)c2Cl)[C@H](c2ccccc2)C1	Hsp90 Hop PPI inconclusive (no result: PK Bst)
CN1C[C@H](C(=O)N[C@]2(C)O[C@@]3(O)[C@H]4CCCN4C(=O)[C@@H](Cc4ccccc4)N3C2=O)C[C@H]2c3cccc4[nH]cc(c34)C[C@@H]21	none (no result: USP2a inh, HBB splicing, PK Bst)
N=c1n(CCN2CCOCC2)c2ccccc2n1CC(=O)c1ccc(Cl)c(Cl)c1	PK Bst 3.1
Cc1ccnc(NC(=O)Nc2ccc(F)cc2)c1	Hsp90 Hop PPI inconclusive (no result: PK Bst)
Cc1ccc(Cl)cc1N1CCN(C(=O)CCC(=O)O)CC1	none (no result: HBB splicing)
O=C(Nc1ccc(CN2CCOCC2)cc1)c1ccc(-c2ccc(Br)cc2)o1	PK Bst 7.1
CCN(CC)c1ccc2c(c1)oc(=O)c1c(Cl)cc(=O)oc12	Epigenetic mod inconclusive
CCOC(=O)Cc1c(C)c2ccc(N(CC)CC)cc2oc1=O	Hsp90 Hop PPI 25µM (no result: HBB splicing, PK Bst)
Cc1cc(C)n(-c2nc(NC(C)C)nc(NC(C)C)n2)n1	Epigenetic mod 6.3µM (no result: HBB splicing)
Cc1ccc(NC(=O)Nc2ccc(F)cc2)nc1	PK Bst 4.7
CN(C)CCOc1nc(-c2ccccc2)nc2c1oc1ccccc12	PK Bst 11
O=S(=O)(Nc1ccc2c(c1)OCCO2)c1cccc2cccnc12	PK Bst 3.3
Cc1cc(C(=O)CN2C(=O)C3CC=CCC3C2=O)c(C)n1-c1ccccc1 (stereo not given)	PK Bst 6
CCN(CC)c1ccc2c(Cl)c(Br)c(=O)oc2c1	USP2a inh inconclusive, Epigenetic mod 10µM, UbGFP stabilizer inconclusive, Hsp90 Hop PPI 25µM (no result: HBB splicing)
O=C(Nc1nccs1)C1CCCN1S(=O)(=O)c1ccc(Cl)cc1 (stereo not given)	PK Bst 10
C=CC1=C(C)C2=Cc3c(C=C)c(C)c4[n]3[Sn+2][n]3c(c(C)c(CCC(=O)O)c3=CC3=NC(=C4)C(C)=C3CCC(=O)O)=CC1=N2	Hsp90 Hop PPI 32µM (no result: USP2a inh, HBB splicing, PK Bst)
